Records with an inconclusive call do not appear. Where a call stands in place of a potency, no number is given. Active and inactive are the calls of the source. Unless noted, the call rests on the fitted dose curve; in most records, active means well fitted curve in the direction sought with a large enough effect; inconclusive means small, poorly fitted or top-dose-only effect, or another doubt; inactive means no such curve, though single readings can be large; an effect the other way counts as inactive or inconclusive.
Columns and labels:
[1] = biological target: Cytochrome P450 3A4 (Homo sapiens) (UniProt P08684); assay: qHTS Assay for Activators of Cytochrome P450 3A4 (AID 885); further: nearly all actives have a fitted effect of over 65% in size
Method in brief: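 Human CYP3A4 dealkylates Luciferin-PPXE to luciferin, which luciferase detection converts to light. Substrate was at its KM (25uM), buffer 200mM KPO4, reaction 60 min at RT.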

[2] = Confirmation and Secondary Assay for Modulators of Hemoglobin Beta Chain Splicing at IVS2 654 locus (AID 910);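 further: per-well total GFP intensity by laser scanning cytometry after 2-day treatment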
Method in brief: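 HeLa cells stably carrying EGFP interrupted by mutant beta-globin IVS2-654 intron (CMV-driven) were treated with compound for 2 days at 37C; corrected splicing was scored as total peak GFP intensity per well (488 nm excitation, 500-520 nm emission).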

[3] = Confirmation and Secondary Assay for Modulators of Hemoglobin Beta Chain Splicing at IVS2 705 locus (AID 930);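 further: HeLa cells stably expressing the EGFP-705 splicing reporter; GFP fluorescence per well restored by corrected splicing of the IVS2-705 intron in EGFP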
Method in brief: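 First, HeLa EGFP-705 cells are seeded at 500/well in Optimem with 2% FCS and left overnight. Next, compound or DMSO is added for 2 days. Finally wells are laser-scanned and total peak GFP intensity scored.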

[4] = qHTS Assay for Lipid Storage Modulators (AID 1519; calls by dose curve); conditions: Drosophila S3 cells, BODIPY lipid droplet/cell ratio, laser cytometry, cells loaded with oleic acid; for activity change, negative = inhibition: at 57.5 µM (top of the series)
Method in brief: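 Cells seeded at 5,000 per well were treated with compounds over a concentration series and loaded with oleic acid (400 uM, as added). Lipid droplet fluorescence (488 nm excitation, 500-530 nm channel) was read by laser-scanning cytometry and normalized to 20 uM Triacsin C.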

[5] = biological target: Ubiquitin carboxyl-terminal hydrolase 1 (Homo sapiens) (UniProt O94782); assay: Inhibitors of USP1/UAF1: Pilot qHTS (AID 504865);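 further: rhodamine fluorescence freed from ubiquitin-rhodamine substrate followed over time; top concentration of the series differs between compounds; nearly all actives have a fitted effect of over 35% in size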
Method in brief: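 Enzyme-free wells gave the negative control, while test wells held 1nM USP1/UAF1 preincubated with compound for 15 min at room temperature. Ub-Rho at 150nM final started the reaction, and fluorescence at 480/540 nm was recorded kinetically.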

[6] = biological target: Cytochrome P450 3A4 (Homo sapiens) (UniProt P08684); assay: qHTS Assay for Inhibitors and Substrates of Cytochrome P450 3A4 (AID 884); further: nearly all actives have a fitted effect of over 50% in size
Method in brief: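 Luminescent readout of luciferin produced by CYP3A4 (20 nM) dealkylation of Luciferin-PPXE, 25 uM (its KM). NADPH-driven reaction ran 60 min at RT after 10 min compound preincubation; data scaled to 57 uM ketoconazole as 100% inhibition.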

[7] = measured here: cell count channel max response
[8] = measured here: lipid channel max response

Ubiquitin carboxyl-terminal hydrolase 1 (Homo sapiens), sequence (O94782 whole entry, looked up): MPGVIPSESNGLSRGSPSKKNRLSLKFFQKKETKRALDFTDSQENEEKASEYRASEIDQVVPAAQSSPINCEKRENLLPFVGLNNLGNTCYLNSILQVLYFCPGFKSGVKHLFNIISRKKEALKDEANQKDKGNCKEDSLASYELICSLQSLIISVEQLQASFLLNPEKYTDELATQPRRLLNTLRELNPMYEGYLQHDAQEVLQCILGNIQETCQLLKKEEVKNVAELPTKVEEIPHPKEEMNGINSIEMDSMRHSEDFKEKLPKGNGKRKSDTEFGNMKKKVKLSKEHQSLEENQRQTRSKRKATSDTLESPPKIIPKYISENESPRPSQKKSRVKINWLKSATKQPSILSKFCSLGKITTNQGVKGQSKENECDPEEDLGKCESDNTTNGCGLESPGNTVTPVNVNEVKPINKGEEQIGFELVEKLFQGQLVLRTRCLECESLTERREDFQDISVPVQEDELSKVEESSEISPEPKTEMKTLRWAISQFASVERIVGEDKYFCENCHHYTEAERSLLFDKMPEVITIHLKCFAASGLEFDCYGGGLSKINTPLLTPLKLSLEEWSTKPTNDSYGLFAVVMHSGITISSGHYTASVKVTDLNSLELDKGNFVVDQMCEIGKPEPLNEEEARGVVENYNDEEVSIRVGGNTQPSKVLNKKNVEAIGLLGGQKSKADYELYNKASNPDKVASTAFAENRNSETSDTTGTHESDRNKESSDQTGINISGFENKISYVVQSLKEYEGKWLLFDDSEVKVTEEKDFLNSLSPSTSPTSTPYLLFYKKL
Cytochrome P450 3A4 (Homo sapiens), sequence (P08684 whole entry, looked up): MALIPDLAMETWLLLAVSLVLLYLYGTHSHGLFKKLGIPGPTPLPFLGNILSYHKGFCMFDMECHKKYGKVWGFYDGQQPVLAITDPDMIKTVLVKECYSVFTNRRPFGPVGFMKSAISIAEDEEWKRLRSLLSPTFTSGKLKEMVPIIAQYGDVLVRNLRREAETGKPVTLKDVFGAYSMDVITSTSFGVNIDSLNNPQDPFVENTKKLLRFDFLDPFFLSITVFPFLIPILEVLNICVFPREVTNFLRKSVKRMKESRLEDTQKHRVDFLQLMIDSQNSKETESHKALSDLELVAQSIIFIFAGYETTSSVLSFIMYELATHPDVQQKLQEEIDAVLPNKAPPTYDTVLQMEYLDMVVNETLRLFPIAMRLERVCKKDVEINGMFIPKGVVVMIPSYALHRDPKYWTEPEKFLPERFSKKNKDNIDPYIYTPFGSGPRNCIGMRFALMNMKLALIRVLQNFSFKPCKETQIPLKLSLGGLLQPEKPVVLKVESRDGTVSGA

Row | Structure (SMILES) | Potency [1] | Potency [2] | Potency [3] | activity change, negative = inhibition [4] | max response [4, 7] [%] | max response [4, 8] [%] | Potency [5] | Potency [6]
1 | Oc1ccc2c(c1)OC(c1ccc(O)c(O)c1)C(O)C2 (stereo not drawn) | inactive | inactive | inactive | 6.52% (inactive) | -5.73 | 1.34 | inactive | 
2 | COc1ccc(C(=O)c2ccc(O)cc2)c(O)c1O | inactive | inactive | inactive | 4.3% (inactive) | 2.91 | 8.25 | inactive | 
3 | COc1ccc(CCC(=O)c2c(O)cc(OC3OC(CO)C(O)C(O)C3O[C@@H]3OC(C)C(O)C(O)C3O)cc2O)cc1O (stereo partly drawn) |  |  | inactive | 7.07% (inactive) | 3.74 | 14.6 | inactive | inactive
4 | O=C(/C=C/c1ccccc1)c1ccc(O)cc1 | inactive | inactive | inactive | 4.07% (inactive) | -2.42 | 2.04 | inactive | 
5 | O=C(CCc1ccc(O)cc1)c1c(O)cc(O)cc1O[C@H]1OC(CO)C(O)C(O)C1O (stereo partly drawn) | inactive | inactive | inactive | 6.17% (inactive) | 25.3 | 27.2 | inactive | 
6 | CC1(C)C[C@@H]2C(=O)CCC3O[C@@]3(C)CCC21 (stereo partly drawn) | inactive | inactive | inactive | 3.76% (inactive) | 20.7 | 26.4 | inactive | 
7 | CC1(C)CCC2(C(=O)O)CC[C@]3(C)C(=CCC4[C@]5(C)CCC(O)C(C)(C)C5C(O)C[C@]43C)C2C1 (stereo partly drawn) | inactive | inactive | inactive | 10.3% (inactive) | 9.57 | 24.8 | inactive | 
8 | COc1c(O)cc2c(-c3ccccc3)cc(=O)oc2c1OC | inactive | inactive | inactive | 5.27% (inactive) | 6.33 | 14.2 | inactive | 
9 | COc1ccc(-c2coc3cc(O)ccc3c2=O)c(OC)c1 | inactive | inactive | inactive | -0.403% (inactive) | 3.06 | 3.26 | inactive | 
10 | O=C(/C=C/c1ccccc1)OC1CC(O)C2(O)C=CO[C@@H](OC3OC(CO)C(O)C(O)C3O)C12 (stereo partly drawn) | inactive | inactive | inactive | 3.28% (inactive) | -10.8 | 7.13 | inactive | 
11 | CC12CCC3C(=CCc4cc(O)ccc43)C1CCC2=O (stereo not drawn) | inactive | inactive | inactive | 5.72% (inactive) | -12.9 | -6.28 | inactive | 
12 | COC(=O)CC1C(C)(C)C(OC(C)=O)C2CC3=C4CC(=O)OC(c5ccoc5)[C@]4(C)CCC3[C@@]1(C)C2=O (stereo partly drawn) | inactive | inactive | inactive | -5.96% (inactive) | 14.6 | 10 | inactive | 
13 | COc1cc(O)c(C)c(O)c1 | inactive | inactive | inactive | 1.69% (inactive) | 3.91 | 5.62 | inactive | 
14 | CC(=O)OCC(=O)[C@@]12OC(C)(C)OC1CC1C3CC(F)C4=CC(=O)C=C[C@@]4(C)[C@@]3(F)C(O)C[C@]12C (stereo partly drawn) |  | inactive | inactive | 5.49% (inactive) | 3.91 | 12.9 | inactive | 
15 | CC1(C)C(O)C=C[C@@]2(C)C1CC(=O)O[C@@]1(C)C3=CC(=O)OC(c4ccoc4)[C@]3(C)CCC21 (stereo partly drawn) | inactive | inactive | inactive | 9.57% (inactive) | 1.87 | 14.6 | inactive | 
16 | CCC(=O)OCC(=O)C1(OC(=O)CC)C(C)CC2C3C(Cl)CC4=CC(=O)C=C[C@@]4(C)C3C(O)C[C@@]21C (stereo partly drawn) |  | inactive | inactive | 4.4% (inactive) | 1.88 | 8.57 | inactive | 
17 | C=C1C[C@@]23C[C@@]1(O)CCC2[C@@]12C=CC(O)[C@](C)(C(=O)O1)C2C3C(=O)O (stereo partly drawn) |  | inactive | inactive | 1.95% (inactive) | 6.93 | 10.6 | inactive | 
18 | O=C(O)CCC(=O)C(=O)O (tested in a mixture with another compound) |  | inactive | inactive | 3.77% (inactive) | 11.4 | 18.6 | inactive | 
19 | COC(=O)C1OC(=O)C2O[C@@]23[C@]2(C)C(OC(C)=O)CC4C(C)(C)C(=O)CC[C@]4(C)C2CC[C@@]13C (stereo partly drawn) | inactive | inactive | inactive | -1.69% (inactive) | -0.434 | 4.55 | inactive | 

— PubChem BioAssay (NCATS)
